NOD2 RIPK2 PPI = NOD2-RIPK2 protein interaction inhibition; O43353; CHO BLA complementation NOD2-RIPK2, CCF4 ratio; inhibition, % at 4.98 µM; 360,000 compounds, 0.38% hits; AID 624267; in the data active means inhibition above about 21%;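 further: 0% = vehicle only and 100% = reference blocker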
PRMT1 FP inh = inhibitors of human PRMT1; Q99873; inhibition, % at 2.79 µM; 370,000 compounds, 1.3% hits; AID 652257; recombinant PRMT1, activity-based probe fluorescence polarization;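 active means inhibition above about 21% made by adding two undisclosed values, limit read from the data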
TLR4 MyD88 comp = blocks binding of human TLR4 to MyD88 | 200,000 compounds, 0.18% hits | HeLa CL3-4 TLR4/MyD88 BLA complementation, FRET ratio | AID 861 | inhibition, % at 8.4 µM | O00206+Q99836; in the data active means inhibition above about 25%;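 further: 0% = vehicle and 100% = reference inhibitor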
ABHD5 PLIN5 PPI = ABHD5-PLIN5 protein interaction inhibition; 360,000 compounds, 0.78% hits; inhibition, % at 4 µM; Q00G26+Q8WTS1; Split G. princeps luciferase complementation, luminescence, 4 h;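 active means inhibition above the mean inhibition across every tested compound plus 3 SD, cut at about 22% in these data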;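 further: 0% = DMSO only wells and the 100% control is not disclosed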
Granule exo inh = blocks lytic granule exocytosis; TALL-104 LAMP-1 surface exposure, flow cytometry; cells stimulated with thapsigargin and PMA; inhibition, % at 10 µM; 360,000 compounds, 0.66% hits; AID 651702;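 active means inhibition above about 55%, limit read from the data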
TLR9-MyD88 inh = TLR9-MyD88 interaction inhibition; Q9NR96+Q99836; CHO BLA complementation TLR9-MyD88, CCF4 FRET ratio; inhibition, % at 4.98 µM; 340,000 compounds, 0.21% hits;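 active means inhibition above the mean over all tested compounds plus 3 SD, cut at about 21% in these data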;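 further: 0% = DMSO only wells and 100% = clavulanate BLA inhibitor control wells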
ABHD5 PLIN5 conf = ABHD5-PLIN5 interaction inhibition, confirmed; shares compounds with ABHD5 PLIN5 PPI; biochemical ABHD5-PLIN5 interaction, luminescence; inhibition, % at 4 µM; 2,200 compounds, 67% hits; in the data active means inhibition above about 23%;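 further: 0% = DMSO vehicle wells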
HNF4 split-luc = HNF4 split-luciferase signal hit, counter-screen. shares compounds with ABHD5 PLIN5 PPI. HNF4 dimerization, luminescence, biochemical. inhibition, % at 4 µM. 2,200 compounds, 77% hits;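 active means mean inhibition across replicate wells exceeding the computed hit threshold, cut at about 13% in these data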;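 further: light from luciferase halves that rejoin when HNF4 fusion proteins dimerize; 0% = DMSO only wells and the 100% control is not given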
NOD2 RIPK2 conf = confirmation of human NOD2-RIPK2 interaction inhibitors; shares compounds with NOD2 RIPK2 PPI; inhibition, % at 4.98 µM; 1,200 compounds, 70% hits; CHO cells, NOD2-RIPK2 BLA complementation, CCF4 FRET; AID 624370;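 active means mean inhibition across replicates above a set limit taken from the earlier primary screen, cut at about 21% in these data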;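 further: 0% = DMSO-only wells and the high end = clavulanate BLA-blocked wells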
NOD2 BLA counter = counter-screen for NOD2-RIPK2 interaction inhibitors: BLA reporter; shares compounds with NOD2 RIPK2 PPI; inhibition, % at 4.98 µM; 1,200 compounds, 57% hits; CHO BLA reporter, CCF4 FRET ratio, counterscreen;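 active means mean inhibition above the low-control mean inhibition plus three low-control SD, cut at about 11% in these data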;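 further: 0% = DMSO only wells and 100% = clavulanate high control wells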
PRMT1 inh conf = PRMT1 (human) inhibition, FP confirmation; shares compounds with PRMT1 FP inh; recombinant His-PRMT1, activity-based probe fluorescence polarization; inhibition, % at 2.79 µM; 3,300 compounds, 42% hits;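 active means mean inhibition across replicates above the hit cutoff derived for the earlier primary screen, cut at about 22% in these data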
* hit, by the source's call; . = not tested or not shown. Most compounds without a hit are left out; they make up all but 2.6% or so of the library.

SMILES	NOD2 RIPK2 PPI	PRMT1 FP inh	TLR4 MyD88 comp	ABHD5 PLIN5 PPI	Granule exo inh	TLR9-MyD88 inh	ABHD5 PLIN5 conf	HNF4 split-luc	PRMT1 inh conf	others
CCCCOc1ccc(SCCCN2CCOCC2)cc1	-12	-5	.	-6	-1	-10	.	.	.
CC(C)C(=O)c1cc2c(cc1NC(=O)c1ccccc1)OCCO2	-5	0	1	-5	3	-1	.	.	.
COc1ccccc1CNS(=O)(=O)c1ccc(F)cc1Br	.	-4	.	.	.	.	.	.	.
Cc1ccccc1CS(=O)(=O)c1nnc([C@H](Cc2ccccc2)NC(=O)OC(C)(C)C)o1	57*	38*	8	43*	39	12	57*	105*	26*	NOD2 RIPK2 conf=50*;NOD2 BLA counter=2
CC[N+]1(C)CCC(O)(/C=C/c2ccccc2)C(C(=O)/C=C/c2ccccc2)C1 (configuration not stated)	2	68*	.	45*	43	5	93*	109*	49*
CCOC(=O)CSc1nnc(NCC(=O)OC)c(=O)[nH]1	-7	56*	-3	26*	0	-4	41*	80*	54*
Cc1ccc(/C=[N+](\[O-])c2ccccc2C)o1	-25	30*	.	23*	4	-8	2	11	-3
Cc1cccc(NC(=O)CSc2nnc(-c3ccco3)c(-c3ccco3)n2)c1C	-10	.	7	10	2	6	.	.	.
O=C(CCN1CCCC1Cc1ccccc1)c1ccc2c(c1)OCCO2 (configuration not stated)	17	37*	-5	28*	100*	-1	25*	87*	40*
CN(C)c1ccc2cc(S(=O)(=O)O)cc(O)c2c1	-9	102*	.	26*	4	-1	9	13*	33*
COc1ccc(C(=O)/C=C2/C(=O)Nc3ccccc32)cc1	33*	5	.	36*	17	-1	72*	85*	.	NOD2 RIPK2 conf=10;NOD2 BLA counter=-2
CCOc1ccc(C(=O)NC2C(=O)N3C(C(=O)O)=C(COC(C)=O)CSC23)cc1OCC (configuration not stated)	-2	27*	.	32*	-4	-4	11	29*	9
S=c1[nH]c(-c2ccccc2)cn1-c1ccccc1	10	14	.	-4	-15	8	.	.	.
CN(C)CCCN(C(=O)c1ccc(Br)s1)c1nc2cc3c(cc2s1)OCCO3	0	-2	.	11	22	-1	.	.	.
Cc1ccc(/C(C#N)=C\c2ccc(N3CCOCC3)o2)cc1	42*	27*	12	88*	78*	15	62*	106*	11	NOD2 RIPK2 conf=32*;NOD2 BLA counter=27*
O=C(NCc1ccc2c(c1)OCO2)c1nc(S(=O)(=O)Cc2ccccc2F)ncc1Cl	79*	29*	.	76*	36	14	84*	106*	22*	NOD2 RIPK2 conf=55*;NOD2 BLA counter=14*
COc1ccc(-c2c(-c3cc(OC)cc(OC)c3)sc3ccc(OC)cc23)cc1	-12	2	.	-8	-3	-9	.	.	.
COCc1[nH]nc2c1C(c1ccc(Br)cc1)N(Cc1ccccc1)C2=O (configuration not stated)	.	-4	.	.	.	.	.	.	.
CC(=O)OCC1=C(C(=O)O)N2C(=O)C(NC(=O)c3ccc(COc4c(C)cccc4Cl)o3)C2SC1 (configuration not stated)	3	47*	-1	25*	-3	10	18	17*	18
CC1CC(C)C(=NNC(N)=O)C(C(O)CC2CCC(=O)NC2=O)C1 (configuration not stated)	25*	3	.	-1	5	-5	.	.	.	NOD2 RIPK2 conf=2;NOD2 BLA counter=0

Screens deposited in PubChem BioAssay by several laboratories.
